Test results as given in PubChem BioAssay (Tox21).
Inconclusive results are not listed. Values without a mark were called inactive. The source made the active and inactive calls. The call rests on the fitted dose curve; in most records, active means well fitted activation curve with a large enough effect in the repeat runs; inconclusive means weak or mixed curves; inactive means no such curve, though single readings can be large or run the other way.

assay: qHTS assay for small molecules that induce genotoxicity in human embryonic kidney cells expressing luciferase-tagged ATAD5 (AID 651632); settings: HEK293T ATAD5-luciferase induction, 16 h; series mostly up to 83.3 µM; activation: at the top concentration; further: nearly all actives have a fitted effect of over 15% in size
Summary of the method: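 HEK293T cells carrying a luciferase reporter tagged to ATAD5 were exposed to compound or DMSO vehicle for 16 hr at 37C, 5% CO2. Amplite was added, and after 30 min at room temperature luciferase activity was read as a marker of ATAD5 induction.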
On the % scale 0 is the no-effect control and ±100 the full control effect; potency means the concentration at half of the fitted maximal effect.

| Structure (SMILES) | activation | Potency |
| --- | --- | --- |
| CNC(=O)c1c(I)c(C(=O)NCC(=O)Nc2c(I)c(C(=O)O)c(I)c(C(=O)NCCO)c2I)c(I)c(N(C)C(C)=O)c1I | -1.34% |  |
| CCCCCc1ccc(C)cc1O | -3.93% |  |
| N#CC(c1ccc(Cl)cc1)c1c(Cl)cc(-n2ncc(=O)[nH]c2=O)cc1Cl (centres undefined) | -11.7% |  |
| CN[C@H]1CCc2cc(OC)c(OC)c(OC)c2-c2ccc(OC)c(=O)cc21 |  | 237 nM (active) |
| COC(=O)C1=C(C#N)NC(C)=C(C(=O)OC(C)C)C1c1cccc([N+](=O)[O-])c1 (centres undefined) | -6.08% |  |
| C[C@]12C=CC(=O)N[C@@H]1CC[C@@H]1[C@@H]2CC[C@]2(C)[C@@H](C(=O)Nc3cc(C(F)(F)F)ccc3C(F)(F)F)CC[C@@H]12 | 4.53% |  |
| CC(=O)Nc1ccc(OC(=O)c2ccccc2O)cc1 | 8.08% |  |
| NC(=O)Oc1ccc(Cc2ccccc2)cc1 | 1.48% |  |
| CCCCCCCN(CC)CCCC(O)c1ccc(NS(C)(=O)=O)cc1 (centres undefined) | 1.52% |  |
| [O]=[Bi][O]C(=O)[O][Bi]=[O] | -3.1% |  |
| C[C@]12CC[C@@H]3c4ccc(OC(=O)c5ccccc5)cc4CC[C@H]3[C@@H]1CC[C@@H]2O | 2.11% |  |
| CCC(=O)O[C@]1(C(=O)CCl)[C@@H](C)C[C@H]2[C@@H]3C[C@H](F)C4=CC(=O)C=C[C@]4(C)[C@@]3(F)[C@@H](O)C[C@@]21C | -4.54% |  |
| Clc1cc(Cl)c(OCC#CI)cc1Cl | -3.54% |  |
| CC1=C(C(=O)OCCN(Cc2ccccc2)c2ccccc2)C(c2cccc([N+](=O)[O-])c2)C(P2(=O)OCC(C)(C)CO2)=C(C)N1 (centres undefined) | -9.71% |  |
| CCC(C)(C)OC(=O)N[C@@H](Cc1c[nH]c2ccccc12)C(=O)N[C@@H](CCSC)C(=O)N[C@@H](CC(=O)O)C(=O)N[C@@H](Cc1ccccc1)C(N)=O | 1.96% |  |
| C=C[C@]1(C)C[C@@H](OC(=O)CSC(C)(C)CNC(=O)[C@H](N)C(C)C)[C@]2(C)[C@H](C)CC[C@]3(CCC(=O)[C@H]32)[C@@H](C)[C@@H]1O | -6.73% |  |
| C=C1C(=C/C=C2\CCC[C@]3(C)[C@@H]([C@H](C)CCCC(C)(C)O)CC[C@@H]23)C[C@@H](O)C[C@@H]1O | -11.3% |  |
| CO[C@H]1C=CO[C@@]2(C)Oc3c(C)c(O)c4c(O)c(c(/C=N/N5CCN(C6CCCC6)CC5)c(O)c4c3C2=O)NC(=O)/C(C)=C\C=C[C@H](C)[C@H](O)[C@@H](C)[C@@H](O)[C@@H](C)[C@H](OC(C)=O)[C@@H]1C | -13.3% |  |
| O=C(CO)[C@@H](O)[C@H](O)[C@@H](O)C(=O)O | 2.54% |  |
| O=C(Nc1ccc(Br)cc1)c1cc(Br)c(Br)s1 | 1.85% |  |

| Structure (SMILES) | activation | Potency |
| --- | --- | --- |
| CCCOc1ccc2nc(NC(=O)OC)sc2c1 |  | 1880 nM (active) |
| CN1[C@@H]2CC[C@H]1CC(OC(c1ccccc1)c1ccccc1)C2 (some centres undefined) |  | inactive |
| c1ccc2c(c1)Sc1ccccc1N2CCN1CCCC1 | -5.85% |  |
| C[N+]1(C)[C@@H]2CC(OC(=O)C(O)(c3cccs3)c3cccs3)C[C@H]1[C@@H]1O[C@@H]12 (some centres undefined) | 7.53% |  |
| CCCCCCCCCCCCCCCC(=O)OC[C@@H](O)[C@H]1OC[C@H](O)[C@H]1O | -1.24% |  |
| CCC(=O)OCC(=O)[C@@]1(OC(=O)CC)[C@@H](C)C[C@H]2[C@@H]3CCC4=CC(=O)C=C[C@]4(C)[C@@]3(Cl)[C@@H](O)C[C@@]21C | -8.98% |  |
| NC[C@@H]1O[C@H](O[C@H]2[C@@H](O)[C@H](O[C@@H]3[C@@H](O)[C@H](N)C[C@H](N)[C@H]3O[C@H]3O[C@H](CN)[C@@H](O)[C@H](O)[C@H]3N)O[C@@H]2CO)[C@H](N)[C@@H](O)[C@@H]1O | 2.38% |  |
| O=C1/C(=C\c2cccs2)CCC/C1=C\c1cccs1 |  | 5960 nM (active) |
| CN(C)CCOc1ccccc1Cc1ccccc1 (tested in a mixture with another compound) | 1.59% |  |
| Cc1cc(-c2ccc(N=Nc3c(S(=O)(=O)O)cc4cc(S(=O)(=O)O)cc(N)c4c3O)c(C)c2)ccc1N=Nc1c(S(=O)(=O)O)cc2cc(S(=O)(=O)O)cc(N)c2c1O | -18.2% |  |
| O=C(OCc1ccccc1)c1cccnc1 | 9.11% |  |
| O=C(O)CO.[NH2-].[NH2-].[Pt+2] | 1.34% |  |
| CC(=O)O[C@H]1CC[C@@]2(C)C(=CC[C@@H]3[C@@H]2CC[C@]2(C)C(c4cccnc4)=CC[C@@H]32)C1 | 5.45% |  |
| CCCCC(=O)N(Cc1ccc(-c2ccccc2-c2nn[nH]n2)cc1)[C@@H](C(=O)O)C(C)C | -3.85% |  |
| CCOc1cc(-c2nccc3cc(OC)c(OC)cc23)cc(OCC)c1OCC | -17.5% |  |
| C=C1CC[C@H](O)CC1=C/C=C1\CCC[C@]2(C)[C@@H]([C@H](C)CC[C@@H](O)C(C)(C)O)CC[C@@H]12 | -9.59% |  |
| CCOC(=O)[C@@H](N)CS | -5.14% |  |
| Cn1c(O)c(N=NC(N)=S)c2ccccc21 | 2.28% |  |
| CC(/C=C/C=C(\C)C(=O)O[C@@H]1O[C@H](CO[C@@H]2O[C@H](CO)[C@@H](O)[C@H](O)[C@H]2O)[C@@H](O)[C@H](O)[C@H]1O)=C\C=C\C=C(C)\C=C\C=C(/C)C(=O)O[C@@H]1O[C@H](CO[C@@H]2O[C@H](CO)[C@@H](O)[C@H](O)[C@H]2O)[C@@H](O)[C@H](O)[C@H]1O | -1.5% |  |
